# Assay results: PubChem BioAssay (NCATS)
# Results filed as inconclusive are left out. Entries that show only a call come without a potency. Activity calls are given as the source filed them. Calls come from the whole dose curve; as a rule, active = well fitted activation curve with a large enough effect; inconclusive = small, poorly fitted or top-dose-only effect, or another doubt; inactive = no such curve, though single readings can be large or run the other way.
# Target: Rap guanine nucleotide exchange factor 3 (Homo sapiens) (UniProt O95398)
# Assay: Counterscreen qHTS for agonist of cAMP-regulated guanine nucleotide exchange factor 3 (EPAC1) (AID 1645889); note: nearly all actives have a fitted effect of over 40% in size
# Conditions: EPAC1 Rap1B-BODIPY-GDP exchange, fluorescence; series mostly up to 154 µM
# Method in brief: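 Rap1B–BODIPY-GDP (250 nM) with 50 uM GDP; compounds pin-transferred to 9.74 nM–152 uM final (activator) or from 7.32 nM upwards (inhibitor). Fluorescence Ex/Em 480/540 nm read at 5 and 30 min, then after adding cAMP or buffer, at room temperature.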
row,SMILES,Potency
1,COc1ccc(/C=C2\SC(=S)N(CCC(=O)N3CCCCC3CCO)C2=O)cc1 (stereo not given),inactive
2,COc1ccc(OC)c(NC(=O)CSc2ncnc3sc(C)cc23)c1,inactive
3,Cc1nc(N)sc1-c1csc(Nc2ncccn2)n1,inactive
4,O=S(=O)(c1cccc2ccccc12)N1CCCCC1,inactive
5,Cc1ccccc1OCC(=O)Nc1ccc(C(=O)OCc2cc(=O)n3c(C)csc3n2)cc1,inactive
